In the supplement of paper PMC10338343:
± gives the standard deviation. In all, about 6,200 sequences were measured (“pre-steady-state target cleavage rate”: median about 0.29, highest 2% from about 2 on). What follows is part of a selection rich in the highest values, with near analogues and random picks from the rest.

Test system: MIWI (PIWIL1) piRISC loaded with piRNA #1 (30 nt)
Assay: pre-steady-state target cleavage rate (min^-1); MIWI and MILI are mouse PIWI proteins and EfPiwi is from a freshwater sponge; tags in brackets are library labels; higher = faster piRNA-guided slicing of the target
Settings: guide: piRNA #1 5'p-UGAGGUAGUAGGUUGUAUAGUAUCCAGAGG; auxiliary factor: 500 nM mouse GTSF1
Procedure: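 Cleave-'n-Seq: a library of target RNAs (target site embedded in constant flanks, ACAGCATTCCGCGTTAGTGATATCCG... 5' flank; DNA-blocked outside the site) at 0.1 nM was incubated with 1 nM active mouse MILI or MIWI piRISC (synthetic 5'-monophosphorylated piRNA guide) with or without 500 nM mouse GTSF1 at 33 °C for 1 min to 16 h. Uncleaved targets were sequenced and normalised to non-target controls, and the pooled three trials were fitted to a burst-and-steady-state model to give the pre-steady-state cleavage rate (min^-1; k3 is constrained to at most 1e-4). Sequence is the target site only; target names encode pairing extent (gX:gY) and contiguous / 1-mismatch / 2-mismatch / bulge geometry. Fits with R² ≤ 0 are excluded.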

Going from GGUCUGCGAUACUAUACAACCUACUACCUCA to CCUCUGCGAUACUAUACAACCUACUACCUCA, the “pre-steady-state target cleavage rate” value rises from 1.79 ± 0.071 to 2.19 ± 0.12.

GCUCUGGGAUACUAUACAACCUACUACCUCA and GCUCUGCGAUACUAUACAACCUACUACCUCA are within error of each other in “pre-steady-state target cleavage rate” value: 1.89 ± 0.096 for the first, 2.02 ± 0.12 for the second.

First: GGACUGCGAUACUAUACAACCUACUACCUCA
Second: GGAGUGGAUACUAUACAACCUACAACCUCA
The “pre-steady-state target cleavage rate” value of the first is higher: 1.79 ± 0.13 for the first, 0.314 ± 0.037 for the second.

Compared with GGACUGGAUACUAUACCACCUACUACCUCA, GGAGACCUUACUAUUCAACCUAGUACCUCA is lower in “pre-steady-state target cleavage rate” value: 1.17 ± 0.082 for the first, 0.395 ± 0.04 for the second.

Going from GGAGACCUAUGUAUACCACCUACUACCUCA to CCUGUGGAUACUAUACAACCUACAACCUCA, the “pre-steady-state target cleavage rate” value rises from 0.0149 ± 0.0026 to 0.383 ± 0.043.

GGCCUGGAUACUAUACAACCUACUACCUCA and GCCUGGAUACUAUACAACCUACUACCUCA are within error of each other in “pre-steady-state target cleavage rate” value: 1.74 ± 0.098 for the first, 1.87 ± 0.11 for the second.

Compared with CCCCUGGAUACUAUACAACCUACUACCUCA, GCCCUGGAUACUAUACAACCUACUACCUCA is lower in “pre-steady-state target cleavage rate” value: 2.45 ± 0.15 for the first, 2.17 ± 0.12 for the second.

Compared with CCCUGGAUACUAUACAACCUACUACCUCA, CCUGUGGAUACUAUACAACCUACUACCUCA is lower in “pre-steady-state target cleavage rate” value: 2.52 ± 0.18 for the first, 1.86 ± 0.11 for the second.

GGACCUGGAUACUAUACAACCUACUACCUCA and GAUCUGGAUACUAUACAACCUACUACCUCA are within error of each other in “pre-steady-state target cleavage rate” value: 1.96 ± 0.14 for the first, 1.91 ± 0.097 for the second.

Going from GGAGACCUUACUAUACAAGCUAGUACCUCA to GCUCUGGAUACUAUACAACCAACUACCACA, the “pre-steady-state target cleavage rate” value falls from 0.471 ± 0.033 to 0.153 ± 0.018.

GGAGACGAAAGUAUACAACCUACUACCUCA and GGUCUGGAUAGUAUACAACCUACUACGUCA are within error of each other in “pre-steady-state target cleavage rate” value: 0.527 ± 0.062 for the first, 0.583 ± 0.055 for the second.

Compared with GGAGAGGAAACUAUACAUCCUACUACCUCA, GCUCCUGGAUACUAUACAACCUACUACCUCA is higher in “pre-steady-state target cleavage rate” value: 1.19 ± 0.074 for the first, 2.13 ± 0.11 for the second.

Going from GGAGUGGAUACUAUACUACCUACAACCUCA to GGACUGGAUACUAUACAACCUCCUACCUCA, the “pre-steady-state target cleavage rate” value rises from 0.428 ± 0.052 to 0.801 ± 0.052.

Going from GGUCGUGGAUACUAUACAACCUACUACCUCA to CCUCUGGAUACUAUACAACCUCCUACCUCA, the “pre-steady-state target cleavage rate” value falls from 1.72 ± 0.093 to 1.32 ± 0.068.

GCAGUGGAUACUAUACAACCUACUACCUCA and GCUCGUGGAUACUAUACAACCUACUACCUCA are the same in “pre-steady-state target cleavage rate” value: 1.85 ± 0.095 for the first, 1.85 ± 0.095 for the second.

CCUCCUGGAUACUAUACAACCUACUACCUCA and CCUCGUGGAUACUAUACAACCUACUACCUCA are within error of each other in “pre-steady-state target cleavage rate” value: 2.25 ± 0.13 for the first, 2.17 ± 0.16 for the second.

Going from CCAGUGGAUACUAUACAACCUACUACCUCA to GCUCUGGAUACUAUACAACCUCCUACCUCA, the “pre-steady-state target cleavage rate” value falls from 2.01 ± 0.11 to 1.2 ± 0.052.

Going from GGUCCUGGAUACUAUACAACCUACUACCUCA to GGAGACCAUAUAUACAACCUACUACCUCA, the “pre-steady-state target cleavage rate” value falls from 1.97 ± 0.099 to 0.184 ± 0.018.

Going from GGAGACCUUAGUAUACUACCUACUACCUCA to GGAGACCUAACUAUACAACCUUCUACCACA, the “pre-steady-state target cleavage rate” value rises from 0.0222 ± 0.0051 to 0.194 ± 0.026.

Going from GGAGACCUAUCUAUACAACCUACUACACUCA to CCUCUGGAUACUAUACAACCUAGUACCUCA, the “pre-steady-state target cleavage rate” value falls from 0.634 ± 0.061 to 0.172 ± 0.039.

First: GGUCUGGAUACAAUACAACCUAGUACCUCA
Second: GGAGAGGAUACUAUUCAACCUACUACCUCA
The “pre-steady-state target cleavage rate” value of the first is lower: 0.562 ± 0.054 for the first, 1.23 ± 0.062 for the second.

GGUCAGGAUACUAUUCAACCUACUACCUCA and GGACAGGAUACUAUUCAACCUACUACCUCA are within error of each other in “pre-steady-state target cleavage rate” value: 1.79 ± 0.1 for the first, 1.69 ± 0.11 for the second.

Going from GCUCUGGAUACUAUUCAACCUACUACCUCA to CCUCAGGAUACUAUUCAACCUACUACCUCA, the “pre-steady-state target cleavage rate” value rises from 1.87 ± 0.11 to 2.22 ± 0.14.

Going from GCUCAGGAUACUAUUCAACCUACUACCUCA to GCUCUGGAUACUAUACUAACCUACUACCUCA, the “pre-steady-state target cleavage rate” value falls from 2.09 ± 0.13 to 0.00667 ± 0.0041.

Going from GGAGACGAUACAAUUCAACCUACUACCUCA to GGAGUGGAUAGUAUACAACCUACUAGCUCA, the “pre-steady-state target cleavage rate” value falls from 0.664 ± 0.073 to 0.0218 ± 0.0063.

Compared with GGAGACGAUACUAUACUAGCUACUACCUCA, GGUCUGGAUUCUAUAGAACCUACUACCUCA is higher in “pre-steady-state target cleavage rate” value: 0.579 ± 0.048 for the first, 0.979 ± 0.064 for the second.

First: GGACUCGAUACAAUACAACCUACUACCUCA
Second: GCUCUCGAUAGUAUACAACCUACUACCUCA
The “pre-steady-state target cleavage rate” value of the first is lower: 1.46 ± 0.095 for the first, 1.95 ± 0.13 for the second.

Going from GCUCUCGAUACAAUACAACCUACUACCUCA to GGUCUCGAUACAAUACAACCUACUACCUCA, the “pre-steady-state target cleavage rate” value falls from 2.07 ± 0.12 to 1.77 ± 0.12.

First: GCUCUCGAUACUAUACAACCUACAACCUCA
Second: CCUCUCGAUACAAUACAACCUACUACCUCA
The “pre-steady-state target cleavage rate” value of the first is lower: 1.01 ± 0.078 for the first, 2.17 ± 0.14 for the second.

Going from GCUCUGGAUAGUAUUCAACCUACUACCUCA to GGAGACCAUACUAUUCAACCUACUACCACA, the “pre-steady-state target cleavage rate” value rises from 0.849 ± 0.044 to 1.05 ± 0.078.

Going from GGACUGGAUACUAUACAACCUACGUACCUCA to GCUCUGGAUACUAUACAACGUACUUCCUCA, the “pre-steady-state target cleavage rate” value falls from 0.656 ± 0.089 to 0.486 ± 0.045.

Compared with GGAGACGAAACUAUACAAGCUACUACCUCA, GGAGUGGUUUCUAUACAACCUACUACCUCA is higher in “pre-steady-state target cleavage rate” value: 0.872 ± 0.057 for the first, 1.32 ± 0.081 for the second.

Going from CCUCUGGAUACUAUACAACCUACUUACCUCA to GGUCUGGAUACUAUACAACCUACUUACCUCA, the “pre-steady-state target cleavage rate” value falls from 2.2 ± 0.14 to 1.23 ± 0.084.

Going from GCUCUGGAUACUUAUACAACCUACUACCUCA to GCUCUGGAUACUUACAACCUACUACCUCA, the “pre-steady-state target cleavage rate” value falls from 1.53 ± 0.084 to 1.18 ± 0.1.

Compared with CCUCUGGAUACUUACAACCUACUACCUCA, GCUCUGGAUACUAUACAACCUACUUACCUCA is higher in “pre-steady-state target cleavage rate” value: 1.3 ± 0.12 for the first, 2.1 ± 0.13 for the second.

GGAGACCUUACUAUACAACCUACCACCUCA and GGACUGGAUACUUAUCAACCUACUACCUCA are within error of each other in “pre-steady-state target cleavage rate” value: 0.847 ± 0.06 for the first, 0.719 ± 0.1 for the second.

Compared with GGACUGGAUACGAUACAACCUACUACCUCA, CCUCUGGAUACUAAACUACCUACUACCUCA is lower in “pre-steady-state target cleavage rate” value: 1.64 ± 0.1 for the first, 1.24 ± 0.098 for the second.

CCACAGGAUACUAUACAACCUACUACCUCA and CCUCAGGAUACAAUACAACCUACUACCUCA are within error of each other in “pre-steady-state target cleavage rate” value: 1.87 ± 0.13 for the first, 2.01 ± 0.12 for the second.

In the case of GCUCAGGAUACUUUACAACCUACUACCUCA, the “pre-steady-state target cleavage rate” value is reported as 1.81 ± 0.11.
